Screens deposited in PubChem by several laboratories.
eIF4H FP inh: inhibitors of RNA binding by human eIF4H. Q15056. eIF4H fluorescence polarization binding assay. inhibition, % at 35 µM. 0.94% of 290,000 active;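 further: calls also rest on retests at 20 µM and on dose response follow-up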
ABCB6 inh MLPCN: inhibitors of human ABC transporter ABCB6 | AID 602162 | 0.19% of 360,000 active | K562-ABCB6 porphyrin accumulation, flow cytometry, 1 h; hits give low values | fluorescence ratio to DMSO, % at 10 µM;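 active means fluorescence ratio to DMSO below 75%, the collection mean minus 3 SD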;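 further: signal is porphyrin accumulated inside mitochondria; 100% equals median channel fluorescence of DMSO control wells; lower ratio means ABCB6 inhibition with less porphyrin fluorescence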
PHOSPHO1 block: inhibitors of human PHOSPHO1 phosphatase; Q8TCT1; recombinant PHOSPHO1, absorbance phosphatase assay; 1.1% of 290,000 active; inhibition, % at 13.3 µM; in the data active means inhibition above about 60%
PABP1 MLLE inh: blocks PAM2 peptide binding to the PABP1 MLLE domain | 0.36% of 360,000 active | GST-MLLE / FITC-PAM2 fluorescence polarization | P11940 | inhibition, % at 20 µM | AID 588489; in the data active means inhibition above about 35%, passing the limit was not always enough;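 further: plate controls were DMSO wells with GST-MLLE for no effect and wells lacking GST-MLLE protein for full effect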
Target sequence (P11940 whole entry, looked up, the tested form may be a part): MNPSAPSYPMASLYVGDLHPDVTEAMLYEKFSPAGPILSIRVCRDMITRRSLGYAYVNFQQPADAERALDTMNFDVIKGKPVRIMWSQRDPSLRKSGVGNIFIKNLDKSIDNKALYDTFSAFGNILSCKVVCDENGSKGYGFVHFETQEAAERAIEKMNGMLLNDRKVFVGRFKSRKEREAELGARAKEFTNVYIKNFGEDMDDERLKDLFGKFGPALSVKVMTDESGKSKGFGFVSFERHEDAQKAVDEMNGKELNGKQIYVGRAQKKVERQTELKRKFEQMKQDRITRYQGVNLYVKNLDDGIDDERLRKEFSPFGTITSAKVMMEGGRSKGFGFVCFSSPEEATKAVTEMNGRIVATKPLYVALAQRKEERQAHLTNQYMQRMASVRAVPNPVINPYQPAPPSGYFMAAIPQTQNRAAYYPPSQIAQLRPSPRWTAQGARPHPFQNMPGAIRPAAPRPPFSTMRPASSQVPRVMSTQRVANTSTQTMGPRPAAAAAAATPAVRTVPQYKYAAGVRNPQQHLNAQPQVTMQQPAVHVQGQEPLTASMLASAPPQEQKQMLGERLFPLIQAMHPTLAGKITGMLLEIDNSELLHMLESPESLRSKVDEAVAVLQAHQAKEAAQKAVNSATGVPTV
AI-2 QS mod: modulates the Vibrio harveyi AI-2 quorum sensing system. activity change, % at 7.5 µM. 0.4% of 300,000 active. Vibrio harveyi JMH597 AI-2 luminescence/OD600 ratio, 9 h; hits give low values; strain lacks LuxN and CqsS sensors; 0 = neutral-control median; in the data active means activity change below about -75%, passing the limit was not always enough;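 further: luminescence divided by OD600 gain over 9 h not by final OD600 alone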
PABP FP inh: blocks human PABP binding to poly(A) RNA; P11940; fluorescence polarization; calls only at 35 µM; 1% of 290,000 active;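 further: calls also rest on retests at 20 µM and on dose response follow-up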
Starred values were filed as active, the others as inactive; i = inactive; ? = inconclusive; . = no result given; + = active, no number. Compounds with a hit are over-represented: about 2.6% of the library has one in this group of screens. Unless noted, how the calls were made is not given here.

SMILES	eIF4H FP inh	ABCB6 inh MLPCN	PHOSPHO1 block	PABP1 MLLE inh	AI-2 QS mod	PABP FP inh
CCOC(=O)c1ccc(Cl)c(NC(=O)c2ccc(-c3ccccc3)cc2)c1	-4	93	66*	5	13	i
O=C(CSc1nc(-c2ccccc2)c(-c2ccccc2)o1)NC1CCS(=O)(=O)C1 (centres undefined)	-2	98	-9	-84	26	i
CCOc1ccc(N(C)S(=O)(=O)c2c[nH]c(C(=O)OC)c2)cc1	2	97	65*	6	16	i
NC(c1ccccc1)c1csc(Nc2ccc(S(N)(=O)=O)cc2)n1 (centres undefined)	.	90	.	-7	.	.
CC(C)(C)S(=O)N1Cc2cc(C(=O)NCC(F)(F)F)nc(-c3cccc(-c4cccc(F)c4)c3)c2[C@@H]1CCO (some centres undefined)	.	96	.	1	.	.
C=CCn1c(SCC(=O)NC2CCCC2)nc2scc(-c3ccco3)c2c1=O	71*	99	-38	0	25	+
COc1ccc(OCC(O)CN2CCc3ccccc3C2)cc1 (centres undefined)	-17	99	18	9	16	i
CC1(C(=O)NS(=O)(=O)c2ccccc2C(F)(F)F)CCN1C(=O)CCc1cccs1 (centres undefined)	.	96	.	10	.	.
Cc1[nH]n(-c2ncc(-c3ccc(Cl)cc3)s2)c(=O)c1C(c1ccc(Cl)cc1)C(C#N)C#N (centres undefined)	86	98	-32	5	29	+
OC(c1ccccc1)(c1nc(-c2ccc(Cl)cc2)cs1)C(F)(F)F (centres undefined)	.	95	.	-16	.	.
O=C(NNc1ccccc1[N+](=O)[O-])Nc1ccc(Cl)c(Cl)c1	-4	98	3	8	-5	i
CC(C)Sc1nc(SCC(=O)O)c2c3c(sc2n1)COC(C)(C)C3	1	98	84*	-3	19	i
CCCCCC(=O)Nc1cccc(C2=NOC3(C2)C[C@H](C(N)=O)N(C(=O)c2ccccc2)C3)c1 (some centres undefined)	-10	97	31	-6	5	i
CC(=O)Nc1cccc(-c2ccnc3c2CC(C(=O)Nc2ccc(C(C)C)cc2)O3)c1 (centres undefined)	.	98	.	15	.	.
COc1ccc(NC(=O)C2CCN(S(C)(=O)=O)CC2)cc1OC	-9	98	19	1	8	i
Cc1cc(C)c2[nH]c(=S)cc(C)c2c1	-5	93	104*	21	26	i
S=c1[nH]nc(-c2ccc3ccccc3n2)n1-c1ccc2ncccc2c1	46	94	74*	-12	18	i
CC1(C(=O)NCC2CCOCC2)Cc2c(-c3cccc(C(F)(F)F)c3)ccnc2O1 (centres undefined)	.	106	.	0	.	.
CCOc1ccc(N2C(=O)CC(Sc3ncccn3)C2=O)cc1 (centres undefined)	2	101	6	29	35	i
Cc1ccc(C(=O)/C=C/C(=O)O)cc1	-1	105	4	44*	-40	i
COc1ccc(NC(=O)/C(Cl)=C(/Cl)S(=O)Cc2ccc(Cl)cc2)cn1 (centres undefined)	-2	37*	32	-27	.	i
CC(=O)c1ccc(NC(=O)/C(=C\c2ccc(F)cc2)NC(=O)c2ccco2)cc1	-5	74*	36	-3	.	i
CC1(C(=O)Nc2ccc3c(c2)OCO3)CCN1C(=O)CC1CC1 (centres undefined)	.	94	.	0	.	.
CC1Cc2[nH]c(=S)[nH]c(=O)c2C(c2ccc(F)cc2)O1 (centres undefined)	.	102	.	.	.	.
O=c1[nH][nH]c2c1C(C1CCCCC1)OC(C1CCCCC1)C2 (centres undefined)	.	97	.	.	.	.
SMILES	eIF4H FP inh	ABCB6 inh MLPCN	PHOSPHO1 block	PABP1 MLLE inh	AI-2 QS mod	PABP FP inh
CC1(C(=O)NCCc2ccccc2)Cc2c(-c3ccccc3)ccnc2O1 (centres undefined)	.	106	.	-3	.	.
COC(=O)CSc1nc(C)c(C)c(C)c1C(N)=O	2	100	62*	13	24	i
O=C1c2ccccc2C(c2nnnn2-c2ccc3c(c2)OCCO3)N1CCc1ccccc1F (centres undefined)	.	96	.	.	.	.
CC1(c2nnnn2Cc2ccccc2)CCC(=O)N1CCCn1ccnc1 (centres undefined)	.	95	.	.	.	.
CC1(C(=O)Nc2ccc(Cl)c(Cl)c2)CCN1Cc1cc2ccccc2o1 (centres undefined)	.	98	.	3	.	.
CC1(N2CCOCC2)C(=O)c2ccccc2C1=O	0	104	-2	14	17	i
O=C(/C=C\c1ccco1)c1ccc(NC(=O)c2ccco2)cc1	?	104	-11	-1	0	+
CCc1nnc(NC(=O)CCC(=O)N2CCN(CCOc3ccc(C)cc3)CC2)s1	50*	101	-6	3	13	i
S=c1[nH]nc(-c2n[nH]c3c2CCC3)n1/N=C/C=C/c1ccco1	90*	97	-36	-6	48	+
Cn1c(CNc2ccccc2O)nc2ccccc21	86*	100	-2	2	4	+
CCCCCCCCC(c1nc2cc(C)c(C)cc2[nH]1)n1c(=O)c(-c2ccccc2Br)nc2ccccc21 (centres undefined)	.	99	.	-2	.	.
CN1OC[C@@H]2CN(C(=O)C(C)(C)C)[C@H](c3ccc(-c4cccnc4)cc3)C[C@@H]21	.	87	.	-3	.	.
O=C1CCCC(O)=C1N=Nc1ccc(C(=O)O)cc1	102*	99	7	21	21	+
COc1ccc(C(=O)NC(C)c2nnc(SCc3ccc(Cl)c(Cl)c3)n2C)cc1 (centres undefined)	12	98	82*	-100	18	i
CC1(C(=O)NC2CCCCCC2)CCN1C(=O)C1(c2ccccc2)CC1 (centres undefined)	.	97	.	12	.	.
COc1ccc(OCc2n[nH]c(=S)o2)cc1	-7	98	88*	-112	18	i
Cn1cc(/C=C(\C#N)C(=O)Nc2ncc(Cc3ccc(Cl)cc3)s2)c2ccccc21	63*	100	-18	12	40	+
CC1(C(=O)NS(=O)(=O)c2cccc(F)c2)CCN1C(=O)Cc1ccccc1 (centres undefined)	.	92	.	11	.	.
COCc1cccc(-c2csc(C(C)(O)c3cccc(OC)c3)n2)c1 (centres undefined)	.	97	.	2	.	.
CCCCNC(=O)C1(C)CCN1Cc1cc(C)ccc1C (centres undefined)	.	105	.	-12	.	.
CC1=C(C(=O)N(C(C)C)C(C)C)CC(CC(=O)NCc2ccco2)C(=O)N1CCCN1CCCC1=O (centres undefined)	.	98	.	-1	.	.
N#Cc1ccccc1NC(=O)COC(=O)/C=C/c1cn(-c2ccccc2)nc1-c1ccc(Cl)cc1	-9	101	60*	-7	.	i
CCC(=O)N1CCC1(C)C(=O)Nc1cccc(OC)c1OC (centres undefined)	.	i	.	0	.	.
CC(C)[C@@H]1Cc2[nH]c(=S)[nH]c(=O)c2[C@H](CCc2ccccc2)O1	.	102	.	.	.	.
CCOC(=O)c1c(-c2ccccc2)csc1NC(=O)C1CCCO1 (centres undefined)	-2	103	72*	39*	17	i
